Among the test systems are SK-MEL-2 melanoma; EKVX NSCLC; UO-31 renal; TK-10 renal; ACHN renal; CAKI-1 renal; A498 renal; CCRF-CEM leukemia; MOLT-4 leukemia; SR leukemia; RPMI-8226 leukemia; OVCAR-8 ovarian; OVCAR-5 ovarian; OVCAR-4 ovarian; SK-OV-3 ovarian; IGROV1 ovarian; OVCAR-3 ovarian; HS 578T breast; NCI/ADR-RES ovarian.
Common to all, as to assay: NCI-60 one-dose screen, 48 h (100 = growth as untreated, 0 = no growth, -100 = all killed)
What all share (details): 10 µM unless noted

This is part of a sample that, as a whole, favours compounds with a hit. Of some 83,000 tested, about 20% had one in any assay.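 Testing used 96-well plates and a 48-hour single-concentration exposure. Example: -40 means 40% of the starting cells died.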 Values without a mark were called inactive. Calls of active or inactive are those of the source. The calls were made as follows: active = growth percent below 10; inactive = the rest.

On to `C/C1=C\CC[C@@]2(C)O[C@H]2[C@H]2OC(=O)C(CN3CCN(CC4C(=O)O[C@H]5[C@H]4CC/C(C)=C/CC[C@@]4(C)O[C@@H]54)CC3)[C@@H]2CC1` (some centres undefined), for which the growth in the test with SK-MEL-2 melanoma is 107%; in the test with EKVX NSCLC, 96.8%; with UO-31 renal, 96.7%; with TK-10 renal, 89.7%; in the test on ACHN renal it was 87.1%; in the test on CAKI-1 renal, 94%. Moreover, the growth with A498 renal is 114%; in the test on CCRF-CEM leukemia, 58%; in the test on MOLT-4 leukemia it was 84.3%; in the test with SR leukemia, 66%; with RPMI-8226 leukemia, 79%; in the test on OVCAR-8 ovarian, 91.5%. Besides, the growth with OVCAR-5 ovarian is 103%; in the test on OVCAR-4 ovarian, 103%; in the test on SK-OV-3 ovarian, 110%; with IGROV1 ovarian, 101%; in the test on OVCAR-3 ovarian, 79.7%; with HS 578T breast, 98.7%. The growth with NCI/ADR-RES ovarian is 101%.
Take `O=c1oc2c(C(F)(F)F)cccc2cc1-c1csc(Nc2ccc(OCCF)cc2)n1`: the growth in the test with SK-MEL-2 melanoma was 18%; in the test on EKVX NSCLC, 38%; in the test on UO-31 renal it was 40.3%; in the test on TK-10 renal, 59.7%; with ACHN renal, 23.2%; in the test on CAKI-1 renal it was 12.2%. The growth in the test with A498 renal is -9.67% (active); in the test on CCRF-CEM leukemia, 5.28% (active); with MOLT-4 leukemia, 15.8%; in the test on SR leukemia, 6.43% (active); in the test on RPMI-8226 leukemia, 15.9%; in the test on OVCAR-8 ovarian it was 4.22% (active). Moreover, the growth in the test on OVCAR-5 ovarian is 67.5%; in the test with OVCAR-4 ovarian, 40.4%; in the test on IGROV1 ovarian, 21.4%; with OVCAR-3 ovarian, -21.4% (active); with HS 578T breast, 22.7%; in the test on NCI/ADR-RES ovarian it was 17.5%.
As to `O=c1cc(CSc2nnc(SCc3cc(=O)oc4c3ccc3ccccc34)o2)c2ccc3ccccc3c2o1`, the growth is 87.8% in the test with SK-MEL-2 melanoma; 94.7% in the test on EKVX NSCLC; 81.2% in the test with UO-31 renal; 98.8% with TK-10 renal; 102% in the test with ACHN renal; 97.4% in the test on CAKI-1 renal. The growth was 98.9% in the test with A498 renal; 105% in the test with CCRF-CEM leukemia; 98% in the test with MOLT-4 leukemia; 91.7% with SR leukemia; 99.8% in the test on RPMI-8226 leukemia; 94.1% in the test with OVCAR-8 ovarian. Further, the growth was 99.7% in the test with OVCAR-5 ovarian; 111% in the test on OVCAR-4 ovarian; 98.8% with SK-OV-3 ovarian; 94.9% with IGROV1 ovarian; 105% in the test with OVCAR-3 ovarian; 94.2% in the test on HS 578T breast. In addition, the growth in the test with NCI/ADR-RES ovarian is 94.4%.
As for `NC(=NCCCOc1ccc(Cl)cc1)Nc1ccc(Cl)cc1`, the growth in the test on SK-MEL-2 melanoma was 24.1%; in the test with EKVX NSCLC, 44.4%; in the test on UO-31 renal, 37%; in the test on TK-10 renal it was 45.8%; in the test with ACHN renal, 2.74% (active); in the test with CAKI-1 renal it was 19.3%. Moreover, the growth was -12% (active) with A498 renal; 6.02% (active) in the test on CCRF-CEM leukemia; 4.83% (active) in the test on MOLT-4 leukemia; 4.92% (active) in the test with SR leukemia; 15.1% with RPMI-8226 leukemia; 60.4% in the test on OVCAR-8 ovarian. Moreover, the growth was 30.5% in the test on OVCAR-5 ovarian; 26.4% with OVCAR-4 ovarian; 69.2% in the test with SK-OV-3 ovarian; 8.71% (active) in the test with IGROV1 ovarian; 54.3% in the test on OVCAR-3 ovarian; 41.5% with HS 578T breast. Moreover, the growth with NCI/ADR-RES ovarian was 53.1%.
Consider `NC(=NC1C2CC3CC(C2)CC1C3)Nc1ccc(I)cc1` (centres undefined), for which the growth in the test with SK-MEL-2 melanoma is 50.3%; with EKVX NSCLC, 32.2%; in the test with UO-31 renal, 18.6%; in the test on TK-10 renal, 43.5%; in the test with ACHN renal, 7.41% (active); in the test on CAKI-1 renal it was 18%. Moreover, the growth was -12.5% (active) in the test with A498 renal; 8.16% (active) in the test on CCRF-CEM leukemia; 5.63% (active) with MOLT-4 leukemia; -10.1% (active) in the test on SR leukemia; 20.6% in the test with RPMI-8226 leukemia; 70.1% in the test with OVCAR-8 ovarian. Further, the growth is 38.9% with OVCAR-5 ovarian; 20.2% in the test on OVCAR-4 ovarian; 4.42% (active) in the test on IGROV1 ovarian; 53.9% with OVCAR-3 ovarian; 33% in the test with HS 578T breast; 49.5% with NCI/ADR-RES ovarian.
On to `NC(=O)c1cc(Cl)ccc1NC(=O)/C=C/c1ccccc1`, for which the growth was 57.7% in the test on SK-MEL-2 melanoma; 41% in the test on EKVX NSCLC; 41.3% with UO-31 renal; 45.1% with TK-10 renal; 59.8% in the test with ACHN renal; 56.5% with CAKI-1 renal. The growth in the test with A498 renal is 54.1%; with CCRF-CEM leukemia, 3.8% (active); in the test with MOLT-4 leukemia, 28.4%; in the test on SR leukemia, -34.1% (active); in the test with RPMI-8226 leukemia it was 12.8%; in the test on OVCAR-8 ovarian it was 51.2%. Besides, the growth with OVCAR-5 ovarian is 54.6%; in the test on OVCAR-4 ovarian, 40.7%; with SK-OV-3 ovarian it was 3.73% (active); in the test on IGROV1 ovarian, 88.6%; in the test with OVCAR-3 ovarian, -30.3% (active); in the test with HS 578T breast, 7.85% (active). Also, in the test on NCI/ADR-RES ovarian, the growth is 10.8%.
Consider `O=Nc1c(O)c(Cl)cc2ccccc12`, for which the growth is 93.4% with SK-MEL-2 melanoma; 111% in the test on EKVX NSCLC; 64.3% in the test with UO-31 renal; 66.3% in the test on TK-10 renal; 65.3% in the test with ACHN renal; 76.5% in the test with CAKI-1 renal. Besides, the growth with A498 renal was 77.2%; in the test with CCRF-CEM leukemia, 39.4%; in the test on MOLT-4 leukemia it was 45.7%; in the test on SR leukemia, 71.7%; with RPMI-8226 leukemia, 40.1%; in the test with OVCAR-8 ovarian, 68.6%. Also, the growth with OVCAR-5 ovarian was 115%; in the test on OVCAR-4 ovarian, 78.9%; with SK-OV-3 ovarian, 81.4%; in the test on IGROV1 ovarian it was 59.1%; in the test on OVCAR-3 ovarian, 67.3%; in the test on HS 578T breast, 89.4%. In addition, the growth in the test on NCI/ADR-RES ovarian was 72.2%.
Consider `NCCNc1nc(Nc2ccc(-c3nc4ccccc4[nH]3)cc2)c2cn[nH]c2n1`, for which the growth in the test on SK-MEL-2 melanoma is 75%; in the test on EKVX NSCLC, 88.9%; in the test with UO-31 renal it was 76.7%; in the test with TK-10 renal, 105%; in the test on ACHN renal it was 91.9%; in the test on CAKI-1 renal, 91.5%. Besides, the growth was 115% in the test on A498 renal; -3.49% (active) in the test with CCRF-CEM leukemia; 8.24% (active) in the test with MOLT-4 leukemia; -3.8% (active) in the test with SR leukemia; -11.7% (active) in the test with RPMI-8226 leukemia; 43.9% in the test on OVCAR-8 ovarian. The growth is 125% in the test with OVCAR-5 ovarian; 88.4% in the test with OVCAR-4 ovarian; 111% with SK-OV-3 ovarian; 97.6% with IGROV1 ovarian; 83.9% with OVCAR-3 ovarian; 94.9% in the test with NCI/ADR-RES ovarian.

These data come from PubChem BioAssay (NCI).
